In ChEMBL document CHEMBL1961873, “Compounds: GSK PKIS; Assays: Nanosyn kinase panel” (2012):

Legend:
[1] = target: Serine/threonine-protein kinase PAK 6 (Homo sapiens) (UniProt Q9NQU5); details: at 1 µM;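 further: values are mean percent inhibition of PAK6 kinase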
[2] = test system: Tyrosine-protein kinase ABL1 (Homo sapiens), P00519 [E255K]; details: at 0.1 µM
[3] = test system: Tyrosine-protein kinase ABL1 (Homo sapiens), P00519 [E255K]; details: at 1 µM
[4] = test system: Tyrosine-protein kinase ABL1 (Homo sapiens), P00519 [H396P]; details: at 0.1 µM
[5] = test system: Tyrosine-protein kinase ABL1 (Homo sapiens), P00519 [H396P]; details: at 1 µM
[6] = test system: Tyrosine-protein kinase ABL1 (Homo sapiens), P00519 [M351T]; details: at 0.1 µM
[7] = test system: Tyrosine-protein kinase ABL1 (Homo sapiens), P00519 [M351T]; details: at 1 µM
[8] = test system: Tyrosine-protein kinase ABL1 (Homo sapiens), P00519 [Q252H]; details: at 0.1 µM
[9] = test system: Tyrosine-protein kinase ABL1 (Homo sapiens), P00519 [Q252H]; details: at 1 µM
[10] = test system: Tyrosine-protein kinase ABL1 (Homo sapiens), P00519 [T315I]; details: at 0.1 µM

Serine/threonine-protein kinase PAK 6 (Homo sapiens), sequence (Q9NQU5 whole entry, looked up): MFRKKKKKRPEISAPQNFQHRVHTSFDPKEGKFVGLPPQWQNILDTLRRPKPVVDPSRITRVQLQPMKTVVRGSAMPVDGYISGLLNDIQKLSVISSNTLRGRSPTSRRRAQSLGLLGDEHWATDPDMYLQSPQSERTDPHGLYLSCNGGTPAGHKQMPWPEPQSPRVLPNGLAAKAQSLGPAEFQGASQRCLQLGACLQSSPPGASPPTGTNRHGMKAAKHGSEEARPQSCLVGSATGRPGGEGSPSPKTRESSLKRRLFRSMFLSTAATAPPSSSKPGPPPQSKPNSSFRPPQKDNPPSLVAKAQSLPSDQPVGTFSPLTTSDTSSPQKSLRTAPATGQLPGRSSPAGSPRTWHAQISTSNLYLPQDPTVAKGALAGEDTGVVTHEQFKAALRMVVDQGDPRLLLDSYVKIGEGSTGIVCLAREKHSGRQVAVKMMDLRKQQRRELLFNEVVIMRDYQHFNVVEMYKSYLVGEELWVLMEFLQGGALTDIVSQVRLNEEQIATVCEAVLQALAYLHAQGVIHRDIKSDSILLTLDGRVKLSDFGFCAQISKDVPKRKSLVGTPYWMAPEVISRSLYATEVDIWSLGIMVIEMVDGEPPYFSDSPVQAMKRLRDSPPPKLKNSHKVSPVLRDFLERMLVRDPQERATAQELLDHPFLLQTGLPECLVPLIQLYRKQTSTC

| Compound | inhibition [1] | inhibition [2] | inhibition [3] | inhibition [4] | inhibition [5] | inhibition [6] | inhibition [7] | inhibition [8] | inhibition [9] | inhibition [10] |
| --- | --- | --- | --- | --- | --- | --- | --- | --- | --- | --- |
| NCc1ccc(-n2c(-c3nonc3N)nc3cnccc32)cc1 | -0.18% | 3.58% | 2.62% | 5.81% | 0.32% | 3.87% | 0.32% | 4.57% | 1.69% | 2.95% |
| C[C@@H](Oc1cc(-n2cnc3ccc(OC4CCN(C)CC4)cc32)sc1C(N)=O)c1ccccc1Cl | -9.57% | 1.25% | 8.32% | 4.49% | 10.5% | 0.86% | 5.39% | 3.24% | 11% | 2.01% |
| CCS(=O)(=O)c1ccc(OC)c(Nc2ncc(-c3cccc(-c4ccccc4F)c3)o2)c1 | 1.97% | 40.6% | 84.4% | 34.5% | 82% | 44.6% | 86.9% | 37.9% | 84.6% | 1.82% |
| COC(=O)Nc1nc2ccc(Sc3ccc(NC(=O)Nc4cc(C(F)(F)F)ccc4F)cc3)cc2[nH]1 | 1.21% | -1.69% | 14.8% | 2.95% | 49.9% | 33.2% | 70.2% | 26.9% | 70.7% | 27.7% |
| CN(C)CCOc1ccc(-c2cc(-c3ccc4c(c3)CCC4=NO)c(-c3ccncc3)o2)cc1 | 1.93% | -1.95% | 7.95% | 1.96% | 20.9% | 3.15% | 19.9% | 4.54% | 34.5% | 1.35% |
| NC(=O)c1ccc(Oc2nccc(-c3c(-c4ccc(F)cc4)ncn3C3CCNCC3)n2)cc1 | -4.13% | 2.12% | 3.91% | 5.26% | 5.53% | -1.3% | -0.09% | 2.63% | 7.69% | 3.03% |
| Nc1nccc(-c2c(-c3ccc(F)cc3)ncn2C2CCC(O)CC2)n1 (stereo not given) | -1.54% | 2.5% | 16.9% | 3.86% | 33.6% | 7.44% | 36.6% | 5.19% | 33.9% | 6.26% |
| C[C@@H](Oc1cc(-n2cnc3ccc(OCC4CCN(C)CC4)cc32)sc1C(N)=O)c1ccccc1Cl | -3.14% | 0.13% | 4.51% | 2.87% | 9.39% | -0.56% | 5.2% | 4.18% | 8.32% | -2.27% |
| COc1cc(Nc2ncc3c(C)nc(-c4cccc(Oc5ccccc5)c4)n3n2)cc(OC)c1OC | -0.38% | 2.03% | 1.82% | 2.82% | 1.6% | 2.89% | 1.5% | 3.94% | 0.97% | 0.51% |
| Fc1ccc(-c2ncn(C3CCNCC3)c2-c2ccnc(Oc3ccc4c(c3)OCO4)n2)cc1 | -5.42% | 2.98% | 4.48% | 5.49% | 7.54% | 1.29% | 3.88% | 4.09% | 6.75% | 3.51% |
| Fc1ccc(-c2ncn(CCCN3CCOCC3)c2-c2ccncc2)cc1 | -7.59% | 0.23% | 0.13% | 0.23% | -0.46% | -2.27% | 1.4% | -1.12% | -0.09% | -1.3% |
| COc1ccc2cc(-c3c(-c4ccncc4)nc(-c4ccc([S+](C)[O-])cc4C)n3C)ccc2c1 (stereo not given) | 1.24% | -1.36% | 5.96% | 2.45% | 17.6% | 2.12% | 19.8% | 2.32% | 18% | 9.26% |
| C/C(Nc1ccc(S(N)(=O)=O)cc1)=C1/C(=O)Nc2ccccc21 | 0.59% | -1.03% | 3.45% | 0.93% | 7.24% | 3.92% | 14.7% | 2.51% | 13.6% | 1.39% |
| Cc1ccc(C(=O)NC2CCC2)cc1-c1ccc(C(=O)NCC2CC2)cc1 | -6.65% | 1.89% | 1.67% | 1.26% | 0.31% | -0.23% | -0.39% | 0.6% | 1.97% | 0.82% |
| CS(=O)(=O)CCNCc1ccc(-c2ccc3ncnc(Nc4ccc(OCc5ccccc5)c(Br)c4)c3c2)o1 | -7.5% | 1.35% | 2.28% | 4.48% | 4.61% | 0.99% | 2.04% | 3.94% | 4.09% | 1.53% |
| CCc1cccc(CC)c1/C=C/c1cncc(C(=O)NC)c1 | 11.5% | 3.61% | 17.5% | 7.45% | 37.4% | 7.15% | 32.1% | 3.16% | 12.1% | 2.72% |
| COc1cc2ncn(-c3cc(OCc4ccccc4C(F)(F)F)c(C(C)=O)s3)c2cc1OC | -3.04% | 1.66% | 4.89% | 4.51% | 5.12% | 1.37% | 6.24% | 4.93% | 4.96% | 1.88% |
| COc1cccc(/C=N/Nc2ncnc3c2cnn3-c2cccc(OC)c2)c1 | -7.63% | 7.5% | 34.4% | 9.64% | 41.8% | 7.51% | 42% | 12.9% | 54.9% | 3.28% |
| O=C(Nc1n[nH]c2nc(-c3ccc(O)cc3)c(Br)cc12)C1CC1 | 8.5% | 21% | 66.4% | 38.5% | 81% | 37.4% | 81% | 37.5% | 82.4% | 43.5% |
| CCS(=O)(=O)c1ccc(OC)c(Nc2ncc(-c3ccccc3Cl)o2)c1 | 0.05% | 2.3% | 16.3% | 5.27% | 23.2% | 5.47% | 22% | 5.67% | 26.3% | 3.23% |

| Compound | inhibition [1] | inhibition [2] | inhibition [3] | inhibition [4] | inhibition [5] | inhibition [6] | inhibition [7] | inhibition [8] | inhibition [9] | inhibition [10] |
| --- | --- | --- | --- | --- | --- | --- | --- | --- | --- | --- |
| COc1ccc2cc(-c3c(-c4ccncc4)nc(-c4ccc(S(C)(=O)=O)cc4C)n3C)ccc2c1 | -3.99% | 2.69% | 10.9% | 5.32% | 17.9% | 2.32% | 18% | 6.25% | 22.4% | 8.12% |
| COc1cc(C)c(N(C)C(=O)CN(C)C)cc1Nc1nc(Nc2cccc(F)c2C(N)=O)c2cc[nH]c2n1 | -3.09% | -1.15% | 1.77% | 1.11% | -0.41% | 0.41% | -0.05% | 0.29% | 0.09% | 0.48% |
| CCc1ccc(Oc2nccc(-c3c(-c4ccc(F)cc4)ncn3C3CCNCC3)n2)cc1 | 2.92% | 0.49% | 4.7% | 3.35% | 3.77% | 0.72% | 1.75% | 3.25% | 3.37% | 2.83% |
| COc1cccc(-n2cnc3c(N/N=C/c4ccncc4)ncnc32)c1 | 3.44% | 30.8% | 80.2% | 47.1% | 87.1% | 44.7% | 88.1% | 40.1% | 84.2% | 1.94% |
| NS(=O)(=O)c1ccc(Nc2cc(-c3ccc(O)c(F)c3)n[nH]2)cc1 | -3.83% | 1.72% | 14.8% | 2.42% | 27.3% | 4.46% | 30.5% | 1.52% | 20% | 0.21% |
| CCN(CC)Cc1ccc(Nc2nccc(-c3cnn4ncccc34)n2)cc1 | -2.98% | 2.66% | 22.6% | 8.9% | 37.5% | 4.62% | 37.4% | 8.65% | 43.2% | 7.91% |
| c1ccc(-c2n[nH]cc2-c2ccnc(-c3ccc(OCCN4CCOCC4)cc3)c2)nc1 | 3.66% | 9.49% | 47.8% | 19.5% | 70.9% | 22.1% | 69.1% | 11.9% | 51.8% | 1.78% |
| O=C(NCC1CC1)c1ccc(-c2cccc(C(=O)NC3CC3)c2)cc1 | 8.38% | 2.4% | 3.09% | 3.44% | 3.43% | 2.14% | 4.08% | 2.78% | 4.27% | 2.52% |
| CNC(=O)c1cncc(/C=C/c2c(C)cccc2C)c1 | 2.54% | 8.21% | 50.1% | 17.2% | 61.5% | 16.9% | 63.8% | 14.5% | 60.2% | 1.83% |
| NC(=O)Cc1ccccc1Oc1nccc(-c2c(-c3ccc(F)cc3)ncn2C2CCNCC2)n1 | -1.76% | 0.8% | 2.45% | 0.08% | -2.39% | -1.54% | -1.6% | 2.24% | 1.77% | 1.47% |
| CCC(=O)Nc1ccc(C)c(-c2ccc(C(=O)NCC3CC3)cc2)c1 | -9.47% | 2.13% | 2.73% | 3.96% | 4.29% | 2.37% | 1.29% | 3.29% | 4.63% | 2.76% |
| C#Cc1cccc(Nc2ncnc3ccc(OCCCCNCCS(C)(=O)=O)cc23)c1 | -2.58% | 4.64% | 19.7% | 7.05% | 23% | 4.14% | 19.2% | 6.79% | 22.7% | 3.9% |
| NC(=O)c1cc(-c2ccc(F)cc2)cc(-c2ccncc2)c1N | -7.94% | 3.29% | 4.43% | 3.43% | 5.86% | 2.81% | 2.85% | 4.84% | 5.67% | 3.32% |
| COc1ccc(-c2ccc3c(NC(=O)C4CC4)n[nH]c3n2)cc1 | -4.51% | 0.71% | 9.06% | 3.91% | 28% | 1.26% | 27.1% | 0.06% | 13.6% | 2.42% |
| CN(C)c1ccc2c(c1)/C(=C/Nc1ccc(S(N)(=O)=O)cc1)C(=O)N2 | -1.53% | 2.53% | 12.8% | 2.8% | 14.3% | 3.86% | 15.8% | 4% | 17.8% | 3.12% |
| Fc1ccc(-c2c(-c3ccncc3)nc3n2CCS3)cc1 | -5.03% | 1.44% | 4.74% | 2.06% | 3.54% | -0.24% | 5.03% | 1.69% | 4.11% | 0.05% |
| COc1ccc(C2=C(N3CCc4ccccc43)C(=O)NC2=O)cc1 | -1.91% | 3.46% | 3.94% | 3.85% | 5.26% | -0.47% | 7.03% | 4.56% | 6.15% | 3.54% |
| Fc1ccc(-c2ncn(C3CCNCC3)c2-c2ccnc(Oc3ccc(F)c(F)c3)n2)cc1 | -4.15% | 1.96% | 1.25% | 4% | 3.19% | -0.04% | -0.02% | 2.26% | 2.39% | 0.22% |
| COc1cc(N2CCN(C(C)C)CC2)ccc1Nc1nc(Nc2ccc(F)cc2C(=O)NC[C@@H](O)CO)c2cc[nH]c2n1 | -2.37% | 1.32% | 5.35% | 2.98% | 5.65% | 3.03% | 5.84% | 3.53% | 4.72% | 2.48% |
